Source: PubChem BioAssay (Broad Institute)
Compounds with a hit are over-represented: about 2.8% of the library has one in this group of screens.
dFosB act-1 – enhances mouse delta FosB homodimer DNA binding; P13346; purified delta FosB, TAMRA-CDK5 oligo fluorescence polarization; percent of positive-control signal above neutral wells; activation, % at 25 µM; hit rate 0.99% among 340,000; AID 493131;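 active = mean activation above about 17%, with every replicate also reaching it, limit read from the data, passing the limit was not always enough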
CDK5 inh – CDK5/p35 (human) kinase inhibition | Recombinant CDK5/p35, ADP-Glo luminescence, 60 min | inhibition, % at 10 µM | hit rate 0.01% among 330,000;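 active = highest replicate inhibition of at least 50% and at least 75% of replicates reaching 50%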;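 also: plate controls were DMSO neutral control for no effect and GW8510 at 10 µM for full effect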
PglD DTNB – blocks C. jejuni PglD acetyltransferase activity; purified PglD enzyme, DTNB colorimetric CoA detection; inhibition, % at 12.5 µM; hit rate 0.098% among 360,000; AID 602405; in the data active = inhibition above about 16%, passing the limit was not always enough
FGF22 binding – shifts melting point of recombinant human FGF22; recombinant FGF22 thermal shift, SYPRO orange fluorescence; percent of sucrose octasulfate shift, DMSO zero; activity (Tm shift, normalised), % at 9.99 µM; hit rate 1.5% among 340,000; Q9HCT0;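 active = mean Tm shift, scaled 0 neutral to 100 positive control, at about 1.3% or above, every replicate too, limit read from the data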
SIRT5 inh – inhibitors of human sirtuin-5 desuccinylase. Q9NXA8. Purified SirT5, succinyl-peptide AMC, trypsin-coupled fluorescence. inhibition, % at 15 µM. hit rate 1.1% among 330,000. AID 652115; in the data active = inhibition above about 15%
Target sequence (Q9NXA8 whole entry, looked up): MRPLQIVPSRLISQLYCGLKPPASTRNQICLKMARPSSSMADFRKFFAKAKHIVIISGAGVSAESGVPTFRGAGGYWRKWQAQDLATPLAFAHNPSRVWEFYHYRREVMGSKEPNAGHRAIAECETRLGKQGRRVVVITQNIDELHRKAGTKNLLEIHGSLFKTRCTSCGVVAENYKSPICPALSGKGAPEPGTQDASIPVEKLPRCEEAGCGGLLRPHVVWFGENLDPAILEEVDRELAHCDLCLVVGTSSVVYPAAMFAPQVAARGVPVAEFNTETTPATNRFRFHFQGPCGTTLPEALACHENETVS
PvdQ inh – P. aeruginosa PvdQ acylase inhibition. purified PvdQ acylase, fluorescence plate reader. inhibition, % at 10 µM. hit rate 0.063% among 340,000; in the data active = inhibition above about 30%, passing the limit was not always enough;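 also: 0% = vehicle neutral wells and 100% = reference inhibitor wells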
dFosB act-2 – activators of mouse delta FosB homodimer DNA binding; shares compounds with dFosB act-1; purified delta FosB, TAMRA-CDK5 oligo fluorescence polarization; normalised: neutral wells 0, positive control 100; activation, % at 24.9 µM; 2,400 tested, under 10 active; AID 588690;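 active = highest replicate activation at or above 34% and every replicate reaching that threshold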;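 also: higher polarization means more probe DNA bound by delta FosB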
Active calls of the source: *.

For CCc1ccc(NC(=O)CSc2nc(N)c(NC(=O)c3ccc(F)c(F)c3)c(=O)[nH]2)cc1 the results were dFosB act-1 29*, CDK5 inh 0, PglD DTNB 0, FGF22 binding 0, SIRT5 inh -2, PvdQ inh 0 and dFosB act-2 4.
Screening O=C(Cn1nnc(-c2ccccc2F)n1)Nc1cccc2ncccc12 returned dFosB act-1 26*, CDK5 inh 3, PglD DTNB 3, PvdQ inh -10 and dFosB act-2 6.
`CCC(=O)Nc1ccc2c(c1)C(=O)N(C)[C@H]1CC[C@H](CC(=O)NCc3ccc(OC)cc3)O[C@@H]1CO2` gave PglD DTNB 4, FGF22 binding 0 and SIRT5 inh 5.
Cc1cccc(N2C(=O)c3ccc(C(=O)Nc4ccccn4)cc3C2=O)c1 was read as dFosB act-1 62*, CDK5 inh 1, PglD DTNB 3, FGF22 binding 0, SIRT5 inh -6, PvdQ inh -9 and dFosB act-2 5.
Screening O=C(COC(=O)/C=C/c1cccc(C(F)(F)F)c1)NC(=O)NCc1ccccc1 returned dFosB act-1 24*, CDK5 inh -1, PglD DTNB -4, FGF22 binding 0, SIRT5 inh -2, PvdQ inh 7 and dFosB act-2 2.
COc1cc(/C=C2\SC(=S)N(NC(=O)c3ccc(O)c(OC)c3)C2=O)ccc1O was read as dFosB act-1 inconclusive, CDK5 inh 2, PglD DTNB 0, FGF22 binding 0, SIRT5 inh 3 and PvdQ inh -6.
Screening C[C@H](CO)N1C[C@H](C)[C@H](CN(C)C(=O)Nc2ccccc2)Oc2ccc(NS(C)(=O)=O)cc2CC1=O returned PglD DTNB 1, FGF22 binding 0 and SIRT5 inh -1.
Screening C[C@H](CO)N1C[C@H](C)[C@H](CN(C)Cc2ccc(Oc3ccccc3)cc2)Oc2ccc(NC(=O)C3CC3)cc2CC1=O returned PglD DTNB 2, FGF22 binding 0 and SIRT5 inh 6.
For CC(C)NC(=O)N(C)C[C@@H]1Oc2ccc(NC(=O)Nc3ccc(F)cc3)cc2C(=O)N([C@@H](C)CO)C[C@H]1C the results were PglD DTNB 3, FGF22 binding 0 and SIRT5 inh -5.
C[C@H](CO)N1C[C@H](C)[C@@H](CN(C)Cc2ccc(C(=O)O)cc2)Oc2ncc(C3=CCCCC3)cc2C1=O was read as PglD DTNB -1, FGF22 binding 0 and SIRT5 inh -4.
COc1ccc(-c2cc(C(=O)Nc3cc(S(=O)(=O)N4CCOCC4)ccc3N3CCOCC3)c3ccccc3n2)cc1 was read as dFosB act-1 34*, CDK5 inh -1, FGF22 binding 0, PvdQ inh -8 and dFosB act-2 5.
Screening O=C(NC1CCCC1)C(c1cccnc1)N(CCc1ccccc1)C(=O)c1ccco1 (stereo not drawn) returned dFosB act-1 -1, CDK5 inh 0, FGF22 binding 0, SIRT5 inh -6 and PvdQ inh 2.
Screening O=C(Nc1nccs1)c1ccc(-c2cccc([N+](=O)[O-])c2)o1 returned dFosB act-1 26*, CDK5 inh -1, PglD DTNB -8, FGF22 binding 0, SIRT5 inh -1, PvdQ inh -5 and dFosB act-2 2.
For O=[N+]([O-])c1ccccc1/C=C/C=N/n1c(-c2cc(-c3ccccc3)n[nH]2)n[nH]c1=S the results were dFosB act-1 54*, CDK5 inh 2, FGF22 binding 0, SIRT5 inh -4, PvdQ inh -16 and dFosB act-2 2.
Screening CN(C)CCN(C(=O)CCc1ccccc1)c1nc2c(F)cc(F)cc2s1 returned dFosB act-1 3, CDK5 inh 0, FGF22 binding 0, SIRT5 inh 3 and PvdQ inh -5.
`CC(=O)c1cn(CC(=O)Nc2ccc(C)cc2C)c2ccccc12` gave dFosB act-1 28*, CDK5 inh 2, PglD DTNB 4, PvdQ inh -15 and dFosB act-2 8.
`Cc1ccc(SCc2nc3ccccc3n2CC(=O)Nc2c(C)cccc2C)cc1` gave dFosB act-1 32*, CDK5 inh 1, PglD DTNB 1, PvdQ inh -7 and dFosB act-2 0.
